SMILES strings stand for the structures. Out of some 310,000 compounds screened, about 14,000 (4.5%) showed an effect of 50% or more. The effect is printed as a negative number. The sample holds strong results, similar compounds and a random draw of the others, so the mix is not that of the screen.
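Further: peak tail current of the secondary pulse compared with the same well before compound.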

The target in this test is human ether-à-go-go-related gene (hERG) potassium channel (human, UniProt Q12809). The test is described as follows: primary screen, population patch clamp on CHO cells stably expressing hERG; higher = less effect of the substance.
Chain of human ether-à-go-go-related gene (hERG) potassium channel (Q12809 whole entry, looked up): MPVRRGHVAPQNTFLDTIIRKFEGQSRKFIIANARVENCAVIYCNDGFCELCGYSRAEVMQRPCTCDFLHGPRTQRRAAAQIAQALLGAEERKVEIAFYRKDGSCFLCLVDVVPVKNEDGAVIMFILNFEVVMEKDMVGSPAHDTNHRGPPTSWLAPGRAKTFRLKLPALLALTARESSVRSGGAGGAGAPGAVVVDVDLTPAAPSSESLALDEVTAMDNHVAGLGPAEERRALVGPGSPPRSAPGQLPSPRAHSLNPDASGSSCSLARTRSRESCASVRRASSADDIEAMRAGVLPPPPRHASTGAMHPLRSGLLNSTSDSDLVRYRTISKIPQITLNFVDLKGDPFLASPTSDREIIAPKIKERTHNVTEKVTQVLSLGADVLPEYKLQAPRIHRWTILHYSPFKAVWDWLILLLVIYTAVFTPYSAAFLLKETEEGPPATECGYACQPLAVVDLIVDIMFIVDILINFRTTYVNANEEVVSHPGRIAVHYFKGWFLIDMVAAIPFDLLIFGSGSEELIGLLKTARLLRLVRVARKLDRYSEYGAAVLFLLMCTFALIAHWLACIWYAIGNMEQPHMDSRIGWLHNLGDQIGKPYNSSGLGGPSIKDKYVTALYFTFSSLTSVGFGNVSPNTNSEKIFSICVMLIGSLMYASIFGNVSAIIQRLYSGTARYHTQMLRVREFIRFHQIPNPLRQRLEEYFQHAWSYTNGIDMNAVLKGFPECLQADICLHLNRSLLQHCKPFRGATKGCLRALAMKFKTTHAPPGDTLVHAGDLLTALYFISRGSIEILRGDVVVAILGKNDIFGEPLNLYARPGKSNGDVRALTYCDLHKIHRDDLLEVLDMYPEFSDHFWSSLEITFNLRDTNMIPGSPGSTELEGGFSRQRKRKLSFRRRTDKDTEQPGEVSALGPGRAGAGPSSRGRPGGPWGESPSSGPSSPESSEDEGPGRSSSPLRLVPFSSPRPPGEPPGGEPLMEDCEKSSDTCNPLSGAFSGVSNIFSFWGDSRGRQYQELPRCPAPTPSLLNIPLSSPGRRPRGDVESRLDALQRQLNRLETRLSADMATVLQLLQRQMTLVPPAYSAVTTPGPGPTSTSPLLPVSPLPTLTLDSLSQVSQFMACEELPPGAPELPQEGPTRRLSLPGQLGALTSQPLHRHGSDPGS
In the case of `CCCNC(=O)CN(CCc1ccccc1)S(C)(=O)=O`, the “hERG current change (%, negative = inhibition) at 10uM” value is given as 8.94%.
As for `CC(Sc1nnc(C2CC2)n1C1CC1)C(=O)Nc1cccc(S(=O)(=O)N2CCOCC2)c1` (stereo not shown), the figure is -11.8%.
As for `C(=N\N1CCN(C2c3ccccc3-c3ccccc32)CC1)/c1cccnc1`, the figure is 2.63%.
As for `Cl.c1ccc(CNc2nc(NCc3ccccc3)c3ccccc3n2)cc1`, the figure is 2.65%; as for `N#C/C(=C\c1cccc([N+](=O)[O-])c1)C(=O)Nc1cccnc1`, 21.3%; as for `CCc1ccc(CN(C)C(=O)C2CCC(=O)N(CCc3ccc(OC)cc3)C2)nc1` (stereo not shown), -79.9%.
`CC(=O)Nc1ccc(S(=O)(=O)NCc2ccccn2)cc1`: the “hERG current change (%, negative = inhibition) at 10uM” value was 9.6%.
Turning to `CC(=O)Nc1sc(-c2ccccc2)nc1-c1ccccc1`, the “hERG current change (%, negative = inhibition) at 10uM” value came out at 14%.
As for `O=C(CN1CCN(CC(=O)Nc2ccc3c(c2)OCO3)CC1)Nc1ccc(F)cc1`, the figure is -73.4%; as for `CC(C)c1ccc(C(=O)N2CCCN(C(=O)c3ccc(C(C)C)cc3)CC2)cc1`, -32.9%; as for `CCOc1ccc(N(CC(=O)NCc2ccccc2)S(C)(=O)=O)cc1`, -10.9%.
As for `CCOC(=O)C/C(C)=N\Nc1ccc([N+](=O)[O-])cc1[N+](=O)[O-]`, the figure is -40.2%.
Regarding `CCOC(=O)c1c(C)[nH]c(C(=O)OC(C)C(=O)NCc2ccccc2)c1C` (stereo not shown), the “hERG current change (%, negative = inhibition) at 10uM” value amounted to 17.4%.
As for `Cc1c(C(=O)NCC(c2ccco2)N(C)C)oc2c(Cl)cccc12` (stereo not shown), the figure is -36.9%.
As for `CCCCN(Cc1ccccc1)C1CCN(Cc2ccccc2)CC1`, the figure is -53.5%; as for `Cl.OCCNc1nc(Nc2ccccc2)nc2ccccc12`, -35%; as for `Cc1ccc(C)c(OCC(=O)N2CCN(C(=O)c3ccco3)CC2)c1`, -8.23%.
With `CC(C)c1cc(CN2CCN(C3CCCC3)C(CCO)C2)[nH]n1` (stereo not shown) the figure was -5.93%.
With `O=C(c1cc(COc2ccc(F)cc2Cl)on1)N1CCCC(OCc2cccnc2)C1` (stereo not shown), the “hERG current change (%, negative = inhibition) at 10uM” value is -53.5%.
As for `CCN1CC(CN(C)Cc2nc(-c3ccco3)oc2C)CC1=O` (stereo not shown), the figure is 10.4%; as for `CC(C)c1nnc(NC(=O)c2nc(S(=O)(=O)Cc3ccccc3F)ncc2Cl)s1`, -5.79%.
As for `Cc1cc(N(CN2CCCC2=O)C(=O)c2ccc(OC(C)C)cc2)no1`, the figure is -2.94%.
With `O=C(CSc1nc(O)cc(=O)[nH]1)N1c2ccccc2Sc2ccccc21` the figure was 8.9%; with `COc1cc(CNCc2ccccc2)ccc1OCC(O)c1ccccc1.O=C(O)C(=O)O` (stereo not shown), -24.9%.
With `N#Cc1ccccc1OCC(=O)OCC(=O)N1CCN(C(=O)c2ccco2)CC1`, the “hERG current change (%, negative = inhibition) at 10uM” value was 3.22%.
As for `O=C(Nc1ccc([N+](=O)[O-])cc1)Nc1ccc2c(c1)OCCO2`, the figure is 24.6%; as for `CN(C)CCCN(C(=O)c1ccc(Br)s1)c1nc2cc3c(cc2s1)OCCO3.Cl`, -33.9%.
With `COc1ccc(NC(=O)c2sccc2OS(=O)(=O)N(C)C)cc1` the figure was 11.2%; with `Cc1ccc(C(=O)N/C(=C/c2ccccc2)C(=O)NCc2ccncc2)cc1`, -65.2%.
As for `Br.Cc1ccc(C)c(C(=O)CN2C3=NCCCN3c3ccccc32)c1`, the figure is -69.2%; as for `CCOc1ccc(C(=O)NC(=S)Nc2cccnc2)cc1[N+](=O)[O-]`, -16.1%; as for `O=c1cc(CN2CCN(c3cccc(C(F)(F)F)c3)CC2)nc2sccn12`, -46.3%.
Take `CC1CCN(S(=O)(=O)c2cccc(C(=O)Nc3ccccc3)c2)CC1`: the “hERG current change (%, negative = inhibition) at 10uM” value worked out at -9.3%.
As for `Cc1cccn2c(=O)c3cc(C(=O)NC4CCCCC4)c(=N)n(Cc4ccccc4)c3nc12`, the figure is -74.6%.
On to `C#CC[N+]1(CC#Cc2ccccc2)CCCC1.[I-]`, for which the “hERG current change (%, negative = inhibition) at 10uM” value was -1.53%.
With `CC(C)(C)OC(=O)N1CCC(c2cc(-c3cccs3)n[nH]2)CC1` the figure was -1.2%.
With `COC(C(=O)Nc1ccc(F)cc1)c1ccccc1` (stereo not shown) the figure was -0.691%.
With `O=C(CCN1CCOCC1)N1CCc2c([nH]c3ccccc23)C1c1cccc(Cl)c1` (stereo not shown) the figure was -70.5%.
As to `CN1CC(=O)N(CC(=O)Nc2ccc(Cl)c(C(F)(F)F)c2)C1=O`, the “hERG current change (%, negative = inhibition) at 10uM” value was 8.97%.
With `O=C(CN1C(=O)NC2(CCc3ccccc32)C1=O)c1ccccc1` (stereo not shown) the figure was 15.1%; with `CCN(CC)c1cc(Oc2ccccc2)ncn1`, -9.54%.
As for `Cc1ccccc1-c1nc(CS(=O)CC(=O)NCCN2CCN(Cc3ccccc3)CC2)c(C)o1` (stereo not shown), the figure is -58.7%; as for `CN1CCN(CCC(=O)Nc2ccc(C3CCCC3)cc2)CC1.Cl`, -55.1%.
As for `O=C(N/C(=C/c1cccc([N+](=O)[O-])c1)C(=O)N1CCCCC1)c1cccs1`, the “hERG current change (%, negative = inhibition) at 10uM” value was -7.23%.
On to `COc1ccc(OC)c(/C=N/NC(=O)CCN2CCN(C(c3ccccc3)c3ccccc3)CC2)c1`, for which the “hERG current change (%, negative = inhibition) at 10uM” value is given as -2.39%.
As for `COc1ccc2[nH]c3c(c2c1)CCNC3(C)CCc1ccc(Cl)nc1` (stereo not shown), the figure is -51.6%; as for `O=C(NCCC1=CCCCC1)c1ccc(F)cc1`, -9.04%.
With `Cc1ccc(-n2c(N)c(C(=O)N3CCN(C)CC3)sc2=S)cc1` the figure was -30.4%; with `CCOC(=O)c1cnn2c(N)c(C#N)cnc12`, 13.9%.
Consider `CCC(C)C(NC(N)=O)C(=O)Nc1ccc(C)c(Cl)c1` (stereo not shown), for which the “hERG current change (%, negative = inhibition) at 10uM” value was 10.9%.
With `O=C(Cn1nc(-c2ccccc2)ccc1=O)NCCN1CCN(Cc2ccccc2)CC1` the figure was -19.1%; with `CC(=O)c1ccc(-c2ccc(/C=C(/Sc3n[nH]c(C)n3)C(=O)O)o2)cc1`, -42.7%.

Source of the values: PMC4336329 (PLoS ONE, 2015).
